This is one part of a sample in which hits are shown more often than they occur.
Pf Dd2 growth: inhibitors of Plasmodium falciparum Dd2 growth | P. falciparum Dd2 growth, SYBR Green, 72 h | Potency, µM (titrated, usually from 28.9 µM), inactives show at the top dose activity, negative = inhibition, usual class: inhibitors | actives 4.3% (n = 120,000) | AID 1347417; active means well fitted inhibition curve with a large enough effect;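 further: plate controls were DMSO vehicle for no effect and reference drug for full effect; nearly all actives have a fitted effect of over 65% in size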
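Infected erythrocytes (Dd2, 0.3% parasitemia, 2.5% hematocrit final) are added to compound in RPMI-1640/Albumax II medium, grown 72 h at 37C in low oxygen, then lysed with saponin/Triton-X containing SYBR Green and read by fluorescence.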
* marks the source's active call; other numbers are inactive results; i = inactive; [ ] = another dose, or the depositor's remark. Potency means the concentration at half of the fitted maximal effect.

SMILES	Pf Dd2 growth
COc1ccc(CN2C[C@H]3CN(Cc4ccc(Cl)cc4)CCN3C2=O)cc1	11%[44.1 µM]
CCN(CC)Cc1cnc2c(C(=O)N3CCCC(CCCO)C3)cnn2c1 (stereo not given)	-3%
Cc1cc(C)n(CC(=O)N2CCc3nn(C)c(=O)n3CC2)n1	53%
O=C(CN1CCOCC1)NC1CCc2nnc(C3CC3)n2CC1 (stereo not given)	18%
CCNC(=O)N1CCC2(CC1)CC(N(CC)CC)CCO2 (stereo not given)	8%
Cc1ccc(S(=O)(=O)N2CCC(CC(=O)NCc3ccccc3)C2)c(C)c1 (stereo not given)	i
CC(=O)N1C[C@@H]2CCCN3CCC[C@@H]([C@H]23)[C@H]1CCCC(=O)NCCN(C)C1CCCCC1	i
CCOC(=O)C1(Cc2cccc(OC)c2)CCCNC1 (stereo not given)	11µM*
COc1cccc(NC(=O)Cn2c(=O)n(-c3ccc(Cl)cc3)c(=O)c3sc4ccccc4c32)c1	11µM*
COc1ccc(-c2ccc3onc(C)c3n2)cc1OC	11%[44.1 µM]
CC1=C(c2ccc(Cl)cc2)S(=O)(=O)N=C1N1CCC(C(=O)NCCc2ccco2)CC1	22%
CCOc1ccccc1CNC(=O)C(C)C1CCOCC1 (stereo not given)	35%
O=C(CCCc1ccccc1)N1CCCCCC1c1nc(C2CC2)no1 (stereo not given)	-16%
CCc1cccc(NC(=O)c2ccc3c(c2)N(C)C2CCCN2C3=O)c1 (stereo not given)	-7%
CN(C)c1nc(-c2ccncc2)nc2c1CCN(C(=O)c1ccc(O)cc1)C2	-2%
Cc1cc(Cl)ccc1OCC(=O)N1[C@@H]2CC[C@H]1CC(NC(=O)c1ccc(F)cc1)C2 (stereo not given in full)	i
O=C(c1cn(CCOc2ccccc2F)c2ccccc12)C1CCCCC1	-27%
COc1cc(NC(=O)CSc2nc3ccccc3nc2Cc2ccc(Cl)cc2)cc(OC)c1	8%
CN(Cc1ccccc1)Cc1ccccc1OCC(O)CN1CCCCC1 (stereo not given)	0.79µM*
O=C(CCCc1nc(-c2ccncc2)no1)N1CCCC2(CCNCC2)CC1	-5%
Cc1ccc(-c2nnc(Nc3cccc(C(F)(F)F)c3)c3ccccc23)cc1S(=O)(=O)N1CCOCC1	10µM*
Cc1ccc(Cl)cc1NC(=O)Cn1c(=O)n(Cc2ccc(C(=O)NCc3ccc4c(c3)OCO4)cc2)c(=O)c2ccccc21	-17%
Cc1ccc(OCC(=O)c2ccc3c(c2)N(CCCC(=O)N2CCOCC2)C(=O)CO3)cc1C	i
CCCOc1ccc(C(=O)Nc2sc3c(c2C(=O)OCC)CCCCC3)cc1	i
COc1cc(C(=O)N2CCN(c3cc(-c4cccs4)[nH]n3)CC2)cc(OC)c1OC	i
SMILES	Pf Dd2 growth
O=S(=O)(NC[C@H]1COCc2nc3cccnc3n21)c1ccc(Cl)cc1	i
CCc1nc2c(c(-c3ccc(Cl)cc3)n1)CCN(Cc1ccccc1)CC2	i
O=C(CSCc1ccc(F)cc1)N1CCc2c([nH]c3ccccc23)C1c1ccc(Cl)cc1 (stereo not given)	-9%
O=S(=O)(Cc1ccccc1)NC[C@H]1Cn2c(-c3ccc(F)cc3)cnc2CO1	i
O=C(NCc1ccc(OC(F)(F)F)cc1)N1CCCC(Cn2cnc3cccnc32)C1 (stereo not given)	7.1µM*
CC(=O)NC1(C)CCN(Cc2ccc(-c3ccc4ccccc4c3)cc2)C1 (stereo not given)	10µM*
Cc1nn(Cc2ccccc2)c(C)c1[C@@H]1C=C[C@@H](NS(C)(=O)=O)C1	i
CCCn1c(C)c(CC(=O)NCc2cccnc2)c2c1CC(C)(C)CC2=O	i
CCOc1ccc(NC(=O)N2CCC(CC(=O)NCc3ccccc3)C2)cc1 (stereo not given)	i
CN(Cc1cccnc1)c1nc2c(c(=O)[nH]1)CCN(Cc1ccc(F)cc1)CC2	20%[5.79 µM]
O=C(c1cccc2[nH]ccc12)N1CCCN(c2cc(-c3ccc(Cl)cc3)[nH]n2)CC1	-2%
COc1ccc(CN2Cc3[nH]nc(-c4ccccc4OC)c3CC2=O)cc1	-29%[44.1 µM]
COC1CN(c2cccc(F)c2)C12CCN(C(=O)CC1CCCCC1)CC2 (stereo not given)	8.9µM*
N#Cc1ccc(C(=O)N2CCCCCNC(=O)CC2c2ccccc2)cc1 (stereo not given)	-7%
COc1ccc(C(=O)N[C@@H]2CCC[C@@H]2C(=O)NCCCn2cccn2)cc1	11%
CC1CCCCN1C(=O)c1cnc(Cc2c(Cl)cccc2Cl)[nH]c1=O (stereo not given)	4%
CC(C)NC(=O)c1nc(-c2ccsc2)c2ccccn12	2%[44.1 µM]
CC(=O)N1CC2(Cc3ccccc31)CN([S+](=O)([O-])c1cccs1)C2	-17%
COc1ccc(CCc2nc3nccc(-c4ccc(OC)c(OC)c4)n3n2)cc1OC	13µM*
O=C(COc1ccccc1)NCc1ccc2c(c1)CCN2C(=O)c1ccc(Cl)cc1	62%
COc1ccc(CN2CCC(C3CCN(S(C)(=O)=O)CC3)C2)cc1C (stereo not given)	i
Cc1cnc(CN2CC3(CCCN(c4ccc(C#N)cn4)C3)CCC2=O)cn1 (stereo not given)	-20%
CCc1ccccc1NC(=O)CC1CCN(c2ccnc(OC)n2)CC1	i
Cc1ccc(/C=C/c2onc(C)c2S(=O)(=O)N2CCC(C(=O)Nc3cc(F)ccc3F)CC2)cc1	-1%
CCc1c(C)sc2c1CCN(Cc1ccc(F)cc1)C2c1ccccc1 (stereo not given)	3.2µM*
SMILES	Pf Dd2 growth
O=C(CCc1nc2ccccc2s1)NCC1CCCCC(=O)N1 (stereo not given)	24%
CC(C)N1CCCC2(CCN(C(=O)c3cn[nH]c3-n3cnnn3)C2)C1=O (stereo not given)	-1%
CN1C(=O)C(CC(=O)NCC2CCN(Cc3ccc(F)cc3)CC2)=C2CCCCC21 (stereo not given)	5µM*
COc1ccc(C2Cn3cnc(-c4nc(-c5ccc(SC)cc5)no4)c3CO2)cc1 (stereo not given)	i
Cc1cc(NC(=O)CCS(=O)(=O)c2cc3c4c(c2)CCN4C(=O)CC3)ccc1Br	15%
O=C(Cn1cccc1-c1nc(-c2ccccc2)no1)NCCc1ccc(Cl)cc1	39%
O=C1NC2(CCCN(C(=O)c3cccnc3)C2)COc2ccccc21 (stereo not given)	i
C=Cc1ccc(CSc2nc(-c3ccc(C)cc3)nc3c2Cc2c(CO)cnc(C)c2O3)cc1	2.8µM*
Cn1cnc(S(=O)(=O)N2CCCC(C(=O)Nc3ccc(F)cc3F)CCNC(=O)CC2)c1 (stereo not given)	-13%
CCOC(=O)c1ccc(N2C(=O)c3[nH]nc(-c4ccccc4)c3C2c2ccc(CC)cc2)cc1 (stereo not given)	10µM*
CCc1nc2c(c(-c3ccc(Cl)cc3)n1)CCN([S+](=O)([O-])c1c(C)noc1C)CC2	-12%
CC(NC(=O)CCc1conc1-c1ccccc1)c1ccc(F)cc1 (stereo not given)	i
O=C([C@@H]1C[C@H](Oc2cccnc2)CN1C(=O)COc1ccccc1)N1CCCC1	-4%
c1cncc(Nc2cc3c(cn2)CN(Cc2ccsc2)CCN3)c1	8.9µM*
Cc1cc(N2CCC(NC(=O)c3ccc4nc[nH]c4c3)C2=O)ccc1F (stereo not given)	-12%
COc1cc(/C=C(\C#N)c2nc3ccccc3[nH]2)ccc1OCc1ccc(F)cc1	1µM*
CN(C)c1ccc(Nc2nc3ccccc3n3nnnc23)cc1	7.9µM*

Assay outcomes: PubChem BioAssay, National Center for Advancing Translational Sciences (NCATS)
